KB-V1 cytotox – kills drug-selected multidrug resistant KB-V1 cells; KB-V1 MDR cells viability, CellTiter-Glo, 72 h; Potency, µM (top dose mostly 46.1 µM), hits mostly cytotoxic; 400,000 tested, 3.4% active; AID 1347076; note: nearly all actives have a fitted effect of over 60% in size
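Following 72 h at 37 degrees C with compound, KB-V1 cell viability was read by CellTiter-Glo luminescence, medium being phenol-red-free DMEM plus 10% FBS; concentration-response parameters came from normalized, curve-fitted qHTS data.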
MCF10A rereplic – induces DNA re-replication in MCF 10a normal breast cells; AID 624296; MCF 10A DNA re-replication, Hoechst nuclear intensity, 48 h; 350,000 tested, 2.9% active; Potency, µM (top dose mostly 46.1 µM), actives largely listed as activators; note: nearly all actives have a fitted effect of over 50% in size
KB-3-1 tox – KB-3-1 parental cell cytotoxicity. Potency, µM (series often up to 46.1 µM), usual class: cytotoxic. 400,000 tested, 1.4% active. KB-3-1 viability, CellTiter-Glo ATP luminescence, 72 h; note: nearly all actives have a fitted effect of over 60% in size
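KB-3-1 cells, DMEM (no phenol red) + 10% FBS; compound by pin transfer, 72 h, 37 °C. Readout: CellTiter-Glo luminescence after 10 min. Data normalized, curve-fitted.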
PINK1 expr mod – modulators of PINK1 expression; PINK1 immunofluorescence, high-content cytometry, 24 h; Potency, µM (doses to about 76.6 µM), actives largely listed as activators; 410,000 tested, 0.2% active; active = well fitted activation curve with a large enough effect; inconclusive = small, poorly fitted or top-dose-only effect; cell line not stated here; note: nearly all actives have a fitted effect of over 65% in size
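Stable cell line, 250 cells/well, 12 h attachment; compounds pinned at 5 concentrations, 24 h; CCCP control. Fixed with nuclear dye, primary antibodies 12 h at 10 degrees C, secondary plus cell stain; laser-scanning cytometer read.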
SW480 rereplic – DNA re-replication induction in SW480 cells; SW480 DNA re-replication, Hoechst DNA content imaging, 48 h; Potency, µM (titrated, usually from 46.1 µM), most hits filed as activators; 340,000 tested, 1.8% active; AID 624297; note: nearly all actives have a fitted effect of over 55% in size
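Image-based DNA-content assay: after two days of treatment, nuclei were labelled with the DNA dye Hoechst and imaged, and hits were compounds raising the count of nuclei showing high fluorescence intensity.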
ALOX12 inh – ALOX12 (human) lipoxygenase inhibition; P18054; purified 12hLO, xylenol orange hydroperoxide absorbance; Potency, µM (doses to about 108 µM), most hits filed as inhibitors; 580,000 tested, 1.1% active; AID 1671190
Target sequence (P18054 whole entry, looked up): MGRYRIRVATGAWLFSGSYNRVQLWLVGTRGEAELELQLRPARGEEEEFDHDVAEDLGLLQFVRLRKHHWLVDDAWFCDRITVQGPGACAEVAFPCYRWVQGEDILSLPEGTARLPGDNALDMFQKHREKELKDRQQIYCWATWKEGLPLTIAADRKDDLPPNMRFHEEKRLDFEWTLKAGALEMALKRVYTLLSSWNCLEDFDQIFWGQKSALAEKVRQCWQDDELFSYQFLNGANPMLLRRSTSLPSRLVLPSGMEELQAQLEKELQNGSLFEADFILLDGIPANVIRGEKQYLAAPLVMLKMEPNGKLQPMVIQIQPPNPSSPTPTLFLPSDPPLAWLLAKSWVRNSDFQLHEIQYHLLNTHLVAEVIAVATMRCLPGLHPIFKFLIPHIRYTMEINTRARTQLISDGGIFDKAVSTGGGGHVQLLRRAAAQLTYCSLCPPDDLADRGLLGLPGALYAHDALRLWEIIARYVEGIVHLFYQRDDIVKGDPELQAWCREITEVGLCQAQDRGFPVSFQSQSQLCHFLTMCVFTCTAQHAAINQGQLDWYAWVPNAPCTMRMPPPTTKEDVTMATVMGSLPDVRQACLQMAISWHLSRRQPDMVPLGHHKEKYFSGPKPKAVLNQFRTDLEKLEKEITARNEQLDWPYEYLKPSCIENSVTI
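Hydroperoxide product was detected by ferrous iron/xylenol orange as the 573 to 405 nm absorbance ratio. Arachidonic acid at 40 uM (final) was turned over for 30 min at room temperature by 150 nM human 12hLO, pH 7.0 Hepes buffer, after 15 min compound preincubation.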
Large screens that a line does not name were inactive. Rows were chosen to be rich in hits. Some 5.8% of all compounds tested hit in one or more screens of this group. Unless noted, calls come from the whole dose curve; as a rule, active = well fitted curve in the direction sought with a large enough effect; inconclusive = small, poorly fitted or top-dose-only effect, or another doubt; inactive = no such curve, though single readings can be large; an effect the other way counts as inactive or inconclusive.

O=c1oc2ccccc2cc1S(=O)(=O)N1CCCCCC1	none (no result: KB-V1 cytotox, MCF10A rereplic, KB-3-1 tox, PINK1 expr mod, SW480 rereplic)
O=C(N/N=C/c1ccc2c(c1)OCO2)c1cccs1	KB-3-1 tox inconclusive
Nc1c2c(=O)oc(-c3ccccc3)cc2nn1-c1ccccc1	KB-V1 cytotox 12µM, MCF10A rereplic inconclusive, KB-3-1 tox 23µM, SW480 rereplic 16µM
CCOc1ccc(-c2nc(N)ncc2Oc2ccc(OC)cc2)c(O)c1	KB-V1 cytotox inconclusive, MCF10A rereplic inconclusive, ALOX12 inh 16µM
CC1(C)CC(=O)c2sc(NS(=O)(=O)c3ccc(Br)cc3)nc2C1	MCF10A rereplic 0.58µM, ALOX12 inh inconclusive
Cc1ccsc1C(=O)N/N=C/c1ccc2c(c1)OCO2	KB-V1 cytotox 18µM, KB-3-1 tox inconclusive
CN(Cc1ccccc1)C1CCCc2ccccc21 (stereo unspecified)	none (no result: KB-V1 cytotox, MCF10A rereplic, KB-3-1 tox, PINK1 expr mod, SW480 rereplic)
CC(C(=O)NCc1ccc2c(c1)OCO2)n1nc(-c2ccccc2)c2ccccc21 (stereo unspecified)	none (no result: KB-V1 cytotox, MCF10A rereplic, KB-3-1 tox, PINK1 expr mod, SW480 rereplic)
Cc1ccc(-c2cnc(CCC(=O)NCc3ccc(OCC(F)(F)F)cc3)o2)cc1	none (no result: KB-V1 cytotox, MCF10A rereplic, KB-3-1 tox, PINK1 expr mod, SW480 rereplic)
Cc1cc(C(=O)N2CCN(Cc3ccc4c(c3)OCO4)CC2)cs1	KB-V1 cytotox 15µM, MCF10A rereplic inconclusive
Cc1cccc(C2=NN(c3ccccc3)[C@@H](C(=O)N3CCOC3=O)[C@@H]2c2ccc([N+](=O)[O-])cc2)c1	none
CCOC(=O)[C@]12CCC=C1N(Cc1cccc3ccccc13)C(=O)[C@H](CC(=O)NCc1ccc(OC)c(OC)c1)C2	KB-V1 cytotox inconclusive, KB-3-1 tox 6.5µM (no result: MCF10A rereplic, SW480 rereplic)
CCOC(=O)c1ccc(NC(=O)Nc2ccc(Cl)cn2)cc1	none
COc1ccc(CN2CCCC3(C2)C(=NC2CCCC2)NC(=O)N3c2cccnc2)cc1 (stereo unspecified)	none (no result: KB-V1 cytotox, MCF10A rereplic, KB-3-1 tox, PINK1 expr mod, SW480 rereplic)
COc1cc(OC)cc(C(=O)c2c(C)c(C#N)c3ccccn23)c1	KB-V1 cytotox inconclusive, MCF10A rereplic inconclusive, KB-3-1 tox 5.17µM, SW480 rereplic 10.3µM
CCOC(=O)c1c(SCC(=O)Nc2nccs2)nc(C)c(C)c1C	MCF10A rereplic 16µM, ALOX12 inh inconclusive (no result: KB-V1 cytotox, KB-3-1 tox)
COc1cc(O)c(NC(C)=O)c2nonc12	none
Cc1ccc(NS(=O)(=O)c2ccc(-c3cnc(C4CC4)o3)cc2)c(C)c1	KB-V1 cytotox 2.59µM, MCF10A rereplic 0.731µM, KB-3-1 tox 2.06µM, SW480 rereplic 9.2µM
COc1ccc(OC)c(NC(=O)c2ncoc2-c2cccc(Cl)c2)c1	none (no result: KB-V1 cytotox, MCF10A rereplic, KB-3-1 tox, PINK1 expr mod, SW480 rereplic)
O=C(COC(=O)c1ccc(NS(=O)(=O)c2cccs2)cc1)NCc1ccco1	KB-V1 cytotox inconclusive, MCF10A rereplic 9.2µM, KB-3-1 tox 18µM, SW480 rereplic inconclusive (no result: ALOX12 inh)
CC(C)(C)c1ccc(OCc2ccc(C(=O)Nc3cccnc3)o2)cc1	KB-V1 cytotox inconclusive, MCF10A rereplic 23µM, KB-3-1 tox inconclusive, SW480 rereplic inconclusive
CCOc1ccc(-n2nc3cc(C)c(NC(=O)c4cc(OCC)c(OCC)c(OCC)c4)cc3n2)cc1	none (no result: MCF10A rereplic, SW480 rereplic)
COc1cc(C(=O)N2c3ccccc3CC2C)cc(OC)c1OC (stereo unspecified)	KB-V1 cytotox 18µM, KB-3-1 tox inconclusive
COc1ccc(Nc2nc(N3CCCCC3)c3ccccc3n2)cc1	KB-V1 cytotox 21µM, KB-3-1 tox inconclusive, ALOX12 inh 28µM
CCn1cc([N+](=O)[O-])c(C(=O)Nc2nc(-c3ccc(C)cc3)c(C)s2)n1	KB-V1 cytotox inconclusive, MCF10A rereplic inconclusive, SW480 rereplic inconclusive
CCc1ccc(Nc2ccc(S(=O)(=O)N3CCOCC3)cc2[N+](=O)[O-])cc1	KB-V1 cytotox 23µM
Cc1ccc(-c2nc(Cn3nnc(-c4ccccc4)n3)co2)c(C)c1	none (no result: KB-V1 cytotox, MCF10A rereplic, KB-3-1 tox, PINK1 expr mod, SW480 rereplic)
Brc1ccc(-c2ccnc3nc(-c4ccco4)nn23)s1	none (no result: KB-V1 cytotox, MCF10A rereplic, KB-3-1 tox, PINK1 expr mod, SW480 rereplic)
O=C(CCCCCN1C(=O)CCC1=O)Nc1ccc(Cl)c(C(F)(F)F)c1	KB-V1 cytotox 16.4µM
CCN1c2cc(C(=O)NCc3ccc(Cl)cc3)ccc2C(=O)N2CCCCC21 (stereo unspecified)	none (no result: KB-V1 cytotox, MCF10A rereplic, KB-3-1 tox, PINK1 expr mod, SW480 rereplic)
CN(C)c1ccc(NC(=S)c2ccccn2)cc1	KB-V1 cytotox inconclusive, KB-3-1 tox 14.6µM, SW480 rereplic inconclusive, ALOX12 inh inconclusive
COC(=O)C(C)Oc1ccc2c(=O)c(-c3ccc(Br)cc3)c(C)oc2c1 (stereo unspecified)	none (no result: KB-V1 cytotox, MCF10A rereplic, KB-3-1 tox, PINK1 expr mod, SW480 rereplic)
